The results in this text go back to PubChem BioAssay AID1626 (SRMLSC, 2009).

Screen size: about 220,000 compounds; about 2,000 (0.91%) were called active. Not shown: some 2% with an inconclusive outcome. Rule as the data show it: inconclusive = inhibition above about 80% without an active follow-up result; inactive = below that; test concentration not stated here. These entries were drawn from the full list. Entries with a potency or affinity are not part of this list.

The nature of the assay: M. tuberculosis H37Rv growth inhibitors, H37Rv strain (AID 1626).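 Also: bacteria incubated seven days before Alamar blue readout; 0% = bacteria only wells and 100% = bacteria with antibiotic wells.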 To be noted: active compounds read high, concentration not given here.
Take `Cc1cc(C)c(NC(N)=S)c(C)c1`: the inhibition is 5.56% (inactive).
With `O=C(Nc1ccc2c(c1)Cc1ccccc1-2)c1cc2ccccc2o1`, the inhibition was 34.9% (inactive).
Regarding `CCOC(=O)/C(C(C)=O)=C1/OC(=O)c2ccccc21`, the inhibition was 2.35% (inactive).
With `COc1ccc(N2CCN(S(=O)(=O)c3ccc(OC)cc3)CC2)cc1`, the inhibition is 6.85% (inactive).
For the compound `O=C(Nc1ccc(F)cc1F)C1(c2cccs2)CCOCC1`, the inhibition was 4.02% (inactive).
Take `CCc1ccc(CCC(=O)Nc2ccc(C(C)=O)cc2)o1`: the inhibition is 7.37% (inactive).
Take `O=C(CCC1COc2ccccc2O1)Nc1cccnc1` (stereo not drawn): the inhibition is -8.19% (inactive).
Consider `CCc1ccc(CCC(=O)Nc2ccc(C)cc2C)o1`, for which the inhibition was 12.7% (inactive).
On to `COC(=O)CCC(=O)Nc1ccc(OC)cc1`, for which the inhibition is 1.4% (inactive).
As for `Cc1ccc(NC(=O)CCSCCC(=O)Nc2ccc(C)c(C)c2)cc1C`, the inhibition was 7.02% (inactive).
As to `CCOC(=O)c1c(NC(=O)CCc2ccc(CC)o2)sc(C)c1C`, the inhibition is -6.75% (inactive).
With `Cc1cc(C)nc(NS(=O)(=O)c2ccc(NC(=O)CCC3COc4ccccc4O3)cc2)n1` (stereo not drawn), the inhibition was 0.51% (inactive).
`CCc1ccc(CCC(=O)Nc2ccc(S(N)(=O)=O)cc2)o1`: the inhibition is 1.79% (inactive).
In the case of `O=[N+]([O-])c1ccc(C2CCCC/C2=N/OCc2ccccc2F)c([N+](=O)[O-])c1` (stereo not drawn), the inhibition was 0.93% (inactive).
`CC1CC(=O)c2cnc(Nc3cccc(C(F)(F)F)c3)nc2C1` (stereo not drawn): the inhibition was 2.97% (inactive).
For `O=C(Cn1nc(-c2ccccc2)c2ccccc2c1=O)NCC1CCCO1` (stereo not drawn), the inhibition is 8.76% (inactive).
The result for `Cc1ccc(-n2c(C)cc3c2CCCC3=O)cc1` reads -0.32% (inactive).
Next, `COC(=O)c1ccc(C(C(=O)NC2CCCCC2)N(C(=O)Cc2cccs2)C2CC2)cc1` (stereo not drawn): -2.62% (inactive).
As to `COc1ccc(CCNC(=O)C2CCN(c3ccc(N4CCOCC4)nn3)CC2)c(OC)c1`, the inhibition was 6.05% (inactive).
With `COc1ccc(-c2nc3ncccn3c2Br)cc1`, the inhibition was -1.31% (inactive).
As for `c1cnc2nc(-c3ccc4c(c3)OCO4)cn2c1`, the inhibition was -8.76% (inactive).
As for `CC(NC(=O)COC(=O)Cc1ccsc1)c1ccccc1` (stereo not drawn), the inhibition was -0.56% (inactive).
Regarding `O=C(NCc1ccccc1)N(Cc1cc2cc3c(cc2[nH]c1=O)OCCO3)CC1CCCO1` (stereo not drawn), the inhibition was -1.33% (inactive).
For `CC1CCN(Cc2c(C#N)c3ccccc3n2C)CC1`, the inhibition is -4.52% (inactive).
Take `Cc1nc(Nc2ccccc2)sc1C(=O)Nc1ccccc1`: the inhibition was 21.1% (inactive).
Consider `Cc1nc(Nc2c(Cl)cccc2Cl)sc1C(=O)Nc1ccccc1`, for which the inhibition was 10.3% (inactive).
With `O=C(OCC(=O)c1ccc[nH]1)c1ccc(S(=O)(=O)N2CCCCC2)cc1`, the inhibition was -10.2% (inactive).
Next, `S=c1[nH]nc(COc2ccccc2)n1/N=C/C=C/c1ccccc1`: 12.1% (inactive); `CCN(CC)C(=O)N1CCN(S(=O)(=O)c2ccc(C)cc2)CC1`: -9.01% (inactive); `O=C(COc1ccccc1)Nn1c(-c2ccccc2)nc2ccccc2c1=O`: -3.31% (inactive).
`O=C(N/N=C/c1ccncc1)c1ccc(NS(=O)(=O)c2cccs2)cc1`: the inhibition was -0.88% (inactive).
With `COc1ccc(N2CCN(c3cnc4ccccc4n3)CC2)cc1`, the inhibition was -9.34% (inactive).
As for `c1ccc(N2CCN(c3cnc4ccccc4n3)CC2)cc1`, the inhibition is 5.67% (inactive).
With `CC(C)C(NS(=O)(=O)c1cccc2nsnc12)C(=O)NCCC1=CCCCC1` (stereo not drawn), the inhibition was -3.27% (inactive).
Regarding `O=c1[nH][nH]c(-c2ccccc2O)c1C(C[N+](=O)[O-])c1ccccc1` (stereo not drawn), the inhibition is 6.94% (inactive).
`Cc1[nH]c2ccccc2c1C(C[N+](=O)[O-])c1cccc(O)c1` (stereo not drawn): the inhibition was 6.89% (inactive).
On to `Cc1cc(O)c(C(C[N+](=O)[O-])c2ccc(Cl)cc2Cl)c(=O)o1` (stereo not drawn), for which the inhibition is 2.19% (inactive).
For the compound `Cc1[nH]n(-c2ccccc2)c(=O)c1C(C[N+](=O)[O-])c1ccccc1Cl` (stereo not drawn), the inhibition was 3.54% (inactive).
Next, `Cc1cc(O)c(C(C[N+](=O)[O-])c2ccc(Cl)cc2)c(=O)o1` (stereo not drawn): 6.11% (inactive); `Cc1ccc(C(C[N+](=O)[O-])c2c(-c3ccccc3O)[nH][nH]c2=O)cc1` (stereo not drawn): 4.79% (inactive).
The result for `O=C(Nc1ccccc1)c1ccc(NCc2cccnc2)c(S(=O)(=O)N2CCOCC2)c1` reads 1.54% (inactive).
The result for `COc1cc(-c2nc3n(n2)C(c2ccncc2)C(C(N)=O)=C(C)N3)cc(OC)c1OC` (stereo not drawn) reads -5.67% (inactive).
As to `COc1cccc(C2=CC(c3cccc(OC)c3OC)n3nnnc3N2)c1` (stereo not drawn), the inhibition is -6.61% (inactive).
Take `O=C(COC(=O)c1cc(S(=O)(=O)N2CCCC2)ccc1O)Nc1ccc(S(=O)(=O)N2CCOCC2)cc1`: the inhibition was 1.29% (inactive).
Regarding `CN1CCC(N(C)C(=O)c2cc(=O)c3ccccc3o2)CC1`, the inhibition was 18.1% (inactive).
As to `CCOC(=O)c1sc2nc(CSc3ccccc3)nc(NCCN(C)C)c2c1C`, the inhibition was -5.4% (inactive).
Next, `Cc1sc2nc(CSc3ccccc3)nc(N3CCN(C)CC3)c2c1C`: 0.24% (inactive).
As for `CCC(C)NC(=O)c1c(N)n(/N=C/c2cccnc2)c2nc3ccccc3nc12` (stereo not drawn), the inhibition was 7.17% (inactive).
On to `CC(C)CNC(=O)c1c(N)n(/N=C/c2ccccn2)c2nc3ccccc3nc12`, for which the inhibition is -5.94% (inactive).
In the case of `Cc1ccc(CSCc2ccc(C(=O)NCC3CCCO3)o2)cc1` (stereo not drawn), the inhibition is 6.03% (inactive).
For the compound `CCOC(=O)c1ccc(NC(=S)N2CCN(c3ccc(N4CCOCC4)nn3)CC2)cc1`, the inhibition is 4.49% (inactive).
Turning to `CC(C)C(NC(=O)c1ccccc1)C(=O)NC1=NCCS1` (stereo not drawn), the inhibition was -2.59% (inactive).
The result for `CCc1nnc(NC(=O)c2cc(-c3ccccc3)nn2-c2ccccc2)s1` reads 19.3% (inactive); that for `O=C(Nc1nc2ccccc2s1)c1cc(-c2ccccc2)nn1-c1ccccc1`, -3.23% (inactive).
Next, `CC(OC(=O)CCC(=O)c1cccs1)C(=O)Nc1ccc(Cl)cn1` (stereo not drawn): 2.41% (inactive).
Consider `Fc1ccc(-c2cc3nc(-c4ccccc4)cc(N4CCOCC4)n3n2)cc1`, for which the inhibition was 1.89% (inactive).
On to `OC1CCN(c2cc(-c3ccccc3)nc3cc(-c4ccc(F)cc4)nn23)CC1`, for which the inhibition is 5.18% (inactive).
For the compound `O=C(O)C(Oc1ccc2c3c(c(=O)oc2c1)CCC3)c1ccccc1` (stereo not drawn), the inhibition is -10.3% (inactive).
The result for `Cc1nnc(SCC(=O)Nc2ncc(S(=O)(=O)c3ccc([N+](=O)[O-])cc3)s2)s1` reads -0.12% (inactive); that for `Cc1ccc(Nc2nnc(SCC(=O)Nc3ncc(S(=O)(=O)c4ccc([N+](=O)[O-])cc4)s3)s2)cc1`, 0% (inactive).
With `COc1ccc(OCC(O)CNC(=O)Nc2cc(C)cc(C)c2)cc1` (stereo not drawn), the inhibition was -16.7% (inactive).
For the compound `CCOC(=O)C(Cc1ccccc1)C(=O)Nc1ccc(NC(=O)C(Cc2ccccc2)C(=O)OCC)cc1` (stereo not drawn), the inhibition is 3.39% (inactive).
In the case of `CCOC(=O)C(Cc1ccccc1)C(=O)Nc1ccccc1C` (stereo not drawn), the inhibition was -5.73% (inactive).
For `COC(=O)c1cn(NC(=O)Cc2cccc(OC)c2)c(=O)c2ccccc12`, the inhibition was 3.66% (inactive).
The result for `CC1CCN(S(=O)(=O)N2CCC(C(=O)NCc3cccs3)CC2)CC1` reads -4.64% (inactive); that for `Cc1cc(C(=O)COc2ncnc3sccc23)c(C)n1C`, -3.73% (inactive); that for `Cc1noc(-c2ccccc2OC(=O)c2ccccc2)n1`, 1.9% (inactive).
The result for `COC(=O)c1ncccc1SC` reads -0.23% (inactive); that for `COC(=O)c1cc(Sc2c(Cl)cccc2Cl)ccn1`, 34% (inactive).
Next, `S=C(NCc1ccco1)Nc1ccc(Br)cc1Cl`: 4.87% (inactive).
In the case of `O=C(c1c[nH]cc1-c1ccccc1)c1cccc2ccccc12`, the inhibition was -3.22% (inactive).
With `O=c1cc(-c2ccccc2)c2ccccc2[nH]1`, the inhibition is -8.75% (inactive).
In the case of `COc1ccc(C(CC(=O)Nc2ccccc2OC)n2cccc2)cc1` (stereo not drawn), the inhibition is 3.19% (inactive).
The result for `CCOC(=O)N1CCN(C(=O)CN(c2ccc(OC)cc2)S(C)(=O)=O)CC1` reads -8.65% (inactive); that for `CCn1c(=O)c(C(=O)NC(C)C)c(O)c2ccccc21`, 0.51% (inactive).
Turning to `O=S(=O)(Nc1ccccc1)c1ccc(-c2csnn2)cc1`, the inhibition was 8.85% (inactive).
`CCN(CC)C(=O)CN(c1cc(Cl)ccc1OC)S(=O)(=O)c1ccc(C)c([N+](=O)[O-])c1`: the inhibition was 4.94% (inactive).
For the compound `O=C(NCc1nnc2c3ccccc3c(-c3ccccc3)nn12)c1ccccc1Cl`, the inhibition was 17.6% (inactive).
As to `O=C(COc1ccc(Cl)cc1)NCc1nnc2c3ccccc3c(-c3ccccc3)nn12`, the inhibition was 32.3% (inactive).
Next, `CCn1nc(C(=O)NCCc2ccc(S(N)(=O)=O)cc2)c2ccccc2c1=O`: -2.56% (inactive); `COc1cc(OC)c2c(-c3ccccc3)cc(=O)oc2c1C(CCN1CCN(c2ccccc2)CC1)c1ccc(N(C)C)cc1` (stereo not drawn): 13.6% (inactive); `COc1ccc(C(CCN2CCN(c3ccccc3)CC2)c2c(OC)cc(OC)c3c(-c4ccccc4)cc(=O)oc23)cc1` (stereo not drawn): 6.72% (inactive).
For `COc1cc(C(CCN2CCCCC2)c2c(OC)cc(OC)c3c(-c4ccccc4)cc(=O)oc23)cc(OC)c1OC` (stereo not drawn), the inhibition was 10.2% (inactive).
`COc1ccc(C(CCN2CCCC2)c2c(OC)cc(OC)c3c(-c4ccccc4)cc(=O)oc23)cc1` (stereo not drawn): the inhibition is 64.5% (inactive).
Take `CC(C)CCn1nnnc1C(C(C)C)N1CCC(C(N)=O)CC1` (stereo not drawn): the inhibition was -6.25% (inactive).
With `CC(/C=C/c1ccco1)=N\NC(=O)c1cc(C)[nH]n1`, the inhibition is -12% (inactive).
The result for `O=C(Nc1ccccc1O)c1cc(S(=O)(=O)N2CCOCC2)ccc1Cl` reads 6.89% (inactive); that for `NNc1nc(-c2ccccc2)cs1`, 4.39% (inactive); that for `Cc1ccc(/C=C\c2nccc3c2[nH]c2ccccc23)cc1`, 42.1% (inactive).
In the case of `Fc1ccc(/C=C\c2nccc3c2[nH]c2ccccc23)cc1`, the inhibition was 8.94% (inactive).
On to `Cc1ccc(/C=N/NC(=O)Cn2nnc(N)n2)cc1`, for which the inhibition was -5.78% (inactive).
In the case of `CCC(C)[C@H](NC(=O)NCCC1=CCCCC1)C(=O)OC` (stereo partly drawn), the inhibition is -7.06% (inactive).
Next, `O=C(CSc1ncccn1)N/N=C/c1ccc(OC2CSC2)cc1`: 0.1% (inactive).

Usually inhibition stands for the drop in the measured response relative to a control, in per cent.
